Compound activity (PubChem BioAssay)
CCT chaperon mod = cytosolic chaperonin activity modulation; hit rate 0.3% among 360,000; purified chaperonin ATPase assay, HTRF ADP detection, 30 min; AID 651819; activity change, % (concentration not given with the values), hits read low; in the data active means activity change below about -30%; further: on the % scale 0 is the no-effect control and ±100 the full control effect
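TRiC (40 or 20 nM final, by batch activity) in 30 mM Tris pH 7.4, 100 mM KCl, 5 mM MgCl2, 1 mM DTT was treated with compound at 76 uM single dose, then 10 uM ATP, 30 min at 37 °C. ADP was read by HTRF Transcreener.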
FUS suppressor = suppressors of FUS proteinopathy in yeast; Potency, µM (titrated, usually from 76.6 µM), hits mostly activators; AID 1347120; hit rate 0.24% among 390,000; S. cerevisiae FUS-expressing, growth rescue, OD600, 24 h;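 further: potency means the concentration at half of the fitted maximal effect; plate controls were DMSO vehicle for no effect and reference control for full effect; nearly all actives have a fitted effect of over 55% in size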
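S. cerevisiae expressing FUS from galactose induction served as the toxicity model. Growth after 24hr at 30C, read as absorbance at 600 nm, indicates suppression of toxicity; compounds dosed at several concentrations.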
aSyn rescue = alpha-synuclein toxicity inhibition in yeast; AID 652106; hit rate 0.14% among 370,000; Yeast expressing alpha-synuclein, growth rescue, BacTiter-Glo, 24 h; Potency, µM (doses to about 46.1 µM), without a hit: at the highest dose growth rescue (activation), usual class: activators; further: potency means the concentration at half of the fitted maximal effect; % of control where 0% means no effect; nearly all actives have a fitted effect of over 65% in size
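Readout is rescue of growth in alpha-synuclein-expressing yeast, so inhibitors of toxicity appear as activators. Growth after 24 hr at 30 deg C in galactose medium is quantified by luminescence.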
TDP43 rescue = inhibitors of TDP-43 toxicity in yeast. TDP-43 expressing yeast growth rescue, BacTiter-Glo, 24 h. hit rate 1.8% among 410,000. Potency, µM (doses to about 46.1 µM), without a hit: at the top dose growth rescue (activation), usual class: activators; further: potency means the concentration at half of the fitted maximal effect; % of control where 0% means no effect; nearly all actives have a fitted effect of over 50% in size
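In this qHTS, compounds that restore growth of yeast expressing TDP-43 appear as activators. Cells (OD600=0.02, galactose medium, raffinose-pregrown) are incubated with compound 24 hr at 30 deg C and growth is quantified by BacTiter-Glo.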
Abeta rescue = A-beta toxicity reversal in yeast; hit rate 0.063% among 410,000; yeast expressing A-beta42, growth rescue, OD600, 48 h; response scale: 0% DMSO, 100% iron-clioquinol control; Potency, µM (titrated, usually from 46.1 µM), hits mostly activators; further: potency means the concentration at half of the fitted maximal effect; nearly all actives have a fitted effect of over 55% in size
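Growth rescue measured by 600 nm absorbance after 48 h yeast culture at 30 C with compound. Values normalized between DMSO and an equimolar ferric chloride plus clioquinol control.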
Mm-Cpn inhibitor = blocks the Methanococcus maripaludis chaperonin Mm-Cpn. purified Mm-Cpn ATPase, ADP Transcreener TR-FRET. AID 504842. Potency, µM (highest dose often 76.9 µM), for inactives: at the top dose activity, negative = inhibition, most hits filed as inhibitors. hit rate 0.031% among 330,000; further: potency means the concentration at half of the fitted maximal effect; on the % scale 0 is the no-effect control and ±100 the full control effect; nearly all actives have a fitted effect of over 80% in size
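Purified archaeal chaperonin (25 nM final) was preincubated with compound for 10 min at 37°C, then ATP (10 uM final) was added for 30 min at 37°C in Tris pH 7.4/KCl/MgCl2/DTT buffer. ADP was quantified by HTRF Transcreener TR-FRET.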
* hit, by the source's call; i = inactive; ? = inconclusive; . = no result shown; [ ] = dose if it differs, or a comment. Sampled rows, rich in hits. Any-hit rate of the full collection: about 2.3%. Unless noted, the call rests on the fitted dose curve; in most records, active means well fitted curve in the direction sought with a large enough effect; inconclusive means small, poorly fitted or top-dose-only effect, or another doubt; inactive means no such curve, though single readings can be large; an effect the other way counts as inactive or inconclusive.

SMILES	CCT chaperon mod	FUS suppressor	aSyn rescue	TDP43 rescue	Abeta rescue	Mm-Cpn inhibitor
Cc1cc2c(c(=O)n1-c1ccccc1)C1O[C@](c3ccsc3)(Cc3cc(C#N)ccc31)O2	.	.	.	.	.	-3%[15.4 µM]
COc1ccc(/C=C2\CCCC(C(=O)C(F)(F)F)=C2O)cc1	-1	i	0%	1%	i	1%
O=C(NCc1ccccc1Cl)c1ccc(CSCc2cccc(F)c2)o1	.	i	.	?	i	.
COc1cc(C(=O)Nc2ccc(Cl)c(C(F)(F)F)c2)cc(OC)c1OC	0	i	?	18µM*	i	4%
CCOC(=O)[C@@]12CCC3=C1N(CCC3)C(=O)[C@H](CC(=O)N1CCOCC1)C2	.	i	.	.	.	.
CCOc1ccc(OCC)c(NS(=O)(=O)c2cccc3nsnc23)c1	1	i	1%	13µM*	i	2%
COC(=O)c1ccc(C=NNC(=O)c2cc(-c3ccc(C)c(C)c3)n[nH]2)cc1	.	i	.	.	.	.
CC(/C=N/n1c(COc2ccccc2)n[nH]c1=S)=C\c1ccccc1	0	i	.	11µM*	i	-2%
CC#CCCCC(=O)Nc1cc(OC)nc(OC)n1	0	i	4%	14µM*	i	-2%
O=C(NCCCN1CCN(c2ccccc2F)CC1)c1ccc2nc(CCc3ccccc3)oc2c1	.	i	.	-22%	i	.
O=C1CSC(=S)N1Nc1ccccc1	-34*	i	-1%	-8%	i	.
CC(=O)/C=C1\OCc2cc(OCc3ccccc3)ccc21	.	i	3%	10µM*	i	.
O=S1(=O)CC2c3ccc(F)cc3CN2CN1C1CCCC1 (stereo not given)	.	i	.	.	.	.
C[C@@H]1C=CC(=O)O[C@@H]1c1ccc(Cl)cc1	-1	i	-16%	13µM*	i	-3%
COc1ccccc1C(=O)O/N=C(\N)c1ccccc1Cl	2	i	-38%	16µM*	i	1%
Cc1cc(C(=O)NC2CCC(C)CC2)c(C)o1 (stereo not given)	0	i	?	13µM*	i	1%
Cc1ccc(-c2nc(C)c(CCNC(=O)c3ccco3)s2)cc1	.	i	-12%	?	i	.
CCN(CC)S(=O)(=O)c1ccc(C(=O)Nc2nnc(COC)o2)cc1	-1	i	-1%	18%	i	?
COc1ccc(Cl)cc1CC1(C)C(=O)Nc2c(Cl)cccc21 (stereo not given)	-1	i	4%	28µM*	i	.
COCc1cc(CNC(=O)C2CCC(=O)N(Cc3ccccc3OC)C2)[nH]n1 (stereo not given)	2	i	3%	-22%	i	5%
COc1ccc([C@H]2CC(=O)C=C(c3ccc4c(c3)OCO4)C2)cc1OC	-3	i	-1%	16%	i	-7%
CCc1ccc(NS(=O)(=O)c2cc3c4c(c2)CCN4C(=O)CC3)cc1	-61*	i	17%	22%	i	1%
COc1cc(/C=C/c2ccc3ccccc3n2)cc(OC)c1OC	.	.	-24%	.	.	.
O=C(NCCc1ccc(Cl)cc1)C1(c2ccccc2)CC1	0	i	16%	14µM*	i	0%
CCn1c(CNC(=O)c2ccc(OC)cc2)nnc1SCC(=O)c1ccccc1	-45*	.	-1%	12%	i	-1%
SMILES	CCT chaperon mod	FUS suppressor	aSyn rescue	TDP43 rescue	Abeta rescue	Mm-Cpn inhibitor
O=C1C2C(C(=O)N1/N=C/c1ccc([N+](=O)[O-])o1)C1C=CC2C12CC2 (stereo not given)	-1	.	26%	18µM*	i	1%
O=C(Nc1ccc(Oc2ccccc2)cc1)C1CC1	-2	i	-29%	5.6µM*	i	0%
Nc1ccc(/C=C/c2cc(Cl)nc3ccccc23)cc1	.	.	18%	.	.	.
CC(O)(c1ccccc1)c1nc(/C=C/c2ccccc2)cs1 (stereo not given)	-1	i	-27%	35µM*	i	.
Cc1ccnc(Nc2nc(-c3c(C)nc4sccn34)cs2)c1	-2	i	.	7.1µM*	i	-2%
COc1ccc([N+](=O)[O-])cc1NC1CCCCC1	-23	i	-20%	20µM*	i	2%
CCn1c(C)c(C)c2cc(C(=O)N3CCCC3)ccc21	0	i	-2%	-11%	i	1%
O=C(Cc1cccc2ccccc12)NNC(=O)c1cccs1	-2	i	7%	0%	i	1%
Cc1cc2cc(C(c3nnnn3Cc3ccco3)N3CCc4ccccc43)c(=O)[nH]c2cc1C (stereo not given)	-1	?	0%	0%	i	?
Cc1cc(OCC(=O)NNC(=S)NC(=O)c2ccc(Br)o2)ccc1Cl	0	i	?	20µM*	?	1%
S=c1[nH]c2cnccc2n1Cc1ccccc1	2	i	9%	-5%	i	-6%
O=C(C[n+]1cc(Br)cc(Br)c1)c1ccc(I)cc1	.	.	-9%	.	.	.
CC(=O)Nc1ccc2[nH]c3ccccc3c2c1	-1	i	-2%	0%	i	-1%
CCN1CCN(c2c(/C=C3\SC(=S)N(Cc4ccco4)C3=O)c(C)c(C#N)c(=O)n2C)CC1	-2	22µM*	0%	-11%	i	0%
CCOc1ccc(-n2c(COc3ccccc3)nnc2SCC(=O)Nc2ccc3c(c2)OCCO3)cc1	.	i	.	.	.	.
COc1ccc(-c2noc(=O)n2Cc2ccccc2Cl)cc1	-4	i	4%	20µM*	i	-9%
CN1c2c(nc(N)[nH]c2=O)NCC1CNc1ccc(C(=O)NC(CCC(=O)O)C(=O)O)cc1 (stereo not given)	.	.	-4%	.	.	.
Cc1ccc(OCc2ccccc2Br)c([N+](=O)[O-])n1	2	i	1%	10µM*	i	4%
O=C(CSc1nc(Cc2ccccc2)nc2ccccc12)c1ccc2c(c1)OCCO2	1	i	0%	-16%	i	-190%
O=C(CCl)N1c2ccccc2Sc2ccc3ccccc3c21	1	i	18%	5µM*	i	.
O=C(Nc1nc(-c2ccccn2)cs1)C1CCCC1	1	i	17%	20µM*	?	0%
COc1cccc(/C=C2\CC3(OC(=O)c4ccc(F)cc4)CCCN2C3)c1 (stereo not given)	.	i	.	.	.	.
